In the antibiotic and cytotoxicity screens of Wong et al. (2023):
The campaign covered roughly 39,000 compounds. About 3,300 (8.5%) were called active. For the sample, actives were picked, then their nearest neighbours and some compounds at random.

The compounds below were run on HepG2 (assay: cytotoxicity call (relative viability < 0.9)). Conditions: 10 µM.
In the case of `C[C@@H]1CN([C@H](C)CO)C(=O)c2c(c3ccccc3n2C)-c2ccccc2CO[C@H]1CN(C)Cc1ccc(Cl)c(Cl)c1`, the cytotoxicity call was “inactive”.
For `C[C@H]1CN([C@@H](C)CO)C(=O)c2cc(NC(=O)Nc3ccc(F)cc3)ccc2O[C@H]1CN(C)Cc1ccc(Oc2ccccc2)cc1`, the cytotoxicity call was “inactive”.
`C[C@@H]1CCCCO[C@H](CN(C)C(=O)CCCN(C)C)[C@H](C)CN([C@@H](C)CO)C(=O)c2cc(NC(=O)Nc3ccc(F)cc3)ccc2O1` was tested, and the cytotoxicity call was “inactive”.
For `COc1ccc([C@H]([C@H](Cc2ccccc2)OC(C)=O)N(C[C@H](/C=C/c2ccccc2)CC(=O)N(C)C)[C@@H](Cc2ccccc2)C(OC)OC)cc1`, the cytotoxicity call was “active”.
`Cc1ccc2nccc(C(=O)N3CCC[C@@H](Cn4cc(C(C)(C)N)nn4)C3)c2c1` was tested, and the cytotoxicity call was “inactive”.
`C[C@@H]1CN([C@H](C)CO)C(=O)Cc2cc(NC(=O)Nc3ccc(C(F)(F)F)cc3)ccc2O[C@H]1CN(C)Cc1ccc(Cl)c(Cl)c1` was tested, and the cytotoxicity call was “inactive”.
With `COc1ccc(NC(=O)Nc2ccc3c(c2)C(=O)N([C@H](C)CO)C[C@H](C)[C@H](CN(C)S(=O)(=O)c2ccc(F)cc2)OCCCC[C@H](C)O3)cc1` the cytotoxicity call was “inactive”.
For `O=C(CC1CC1)NCc1cnc2n1CCNCC2`, the cytotoxicity call was “inactive”.
In the case of `CCN(CC)CCOCCOC(=O)C(CC)(CC)c1ccccc1.O=C(O)CC(O)(CC(=O)O)C(=O)O`, the cytotoxicity call was “inactive”.
With `Cc1csc2c(N3CCC(Cn4cc(C(C)(C)N)nn4)CC3)ncnc12` the cytotoxicity call was “inactive”.
In the case of `COc1ccccc1OCC(O)CO` (stereo not drawn), the cytotoxicity call was “inactive”.
In the case of `CCCC#Cc1ccc2c(c1)O[C@H](CN(C)S(=O)(=O)c1cccc(OC)c1)[C@H](C)CN([C@@H](C)CO)S2(=O)=O`, the cytotoxicity call was “inactive”.
`COCC#Cc1ccc2c(c1)O[C@@H](CN(C)C(=O)Nc1ccccc1F)[C@@H](C)CN([C@@H](C)CO)S2(=O)=O` was tested, and the cytotoxicity call was “inactive”.
In the case of `COc1ccc(S(=O)(=O)Nc2ccc3c(c2)C(=O)N([C@@H](C)CO)C[C@H](C)[C@H](CN(C)S(=O)(=O)c2ccc(Cl)cc2)OCCCC[C@H](C)O3)cc1`, the cytotoxicity call was “inactive”.
For `CCCNC(=O)N(C)C[C@@H]1Oc2cc(C#Cc3ccccn3)ccc2S(=O)(=O)N([C@H](C)CO)C[C@H]1C`, the cytotoxicity call was “inactive”.
`COc1cc(C(=O)N2CCN(CCN3C(=O)c4cccc5cccc(c45)C3=O)CC2)cc(OC)c1OC` was tested, and the cytotoxicity call was “inactive”.
With `C[C@H](CO)N1C[C@H](C)[C@@H](CN(C)Cc2ccc(C(=O)Nc3ccccc3N)cc2)Oc2ccc(NC(=O)Nc3ccc(F)cc3)cc2C1=O` the cytotoxicity call was “inactive”.
`COc1ccc(S(=O)(=O)Nc2ccc3c(c2)C(=O)N([C@@H](C)CO)C[C@H](C)[C@H](CN(C)Cc2ccc(C(F)(F)F)cc2)OCCCC[C@H](C)O3)cc1` was tested, and the cytotoxicity call was “active”.
In the case of `C[C@@H]1CCCCO[C@@H](CN(C)Cc2ccc3c(c2)OCO3)[C@@H](C)CN([C@H](C)CO)C(=O)c2cc(NC(=O)NC3CCCCC3)ccc2O1`, the cytotoxicity call was “inactive”.
For `O=C(C[C@H]1CC[C@@H]2[C@H](COC[C@H](O)CN2S(=O)(=O)c2cccc(Cl)c2)O1)NC1Cc2ccccc2C1`, the cytotoxicity call was “inactive”.
With `NCCC(=O)N1c2ccccc2Sc2ccccc21` the cytotoxicity call was “inactive”.
For `Cn1cnc(CN)c1`, the cytotoxicity call was “inactive”.
`COc1cccc(S(=O)(=O)N(C)C[C@@H]2Oc3ncc(-c4cccc(C(=O)N(C)C)c4)cc3C(=O)N([C@@H](C)CO)C[C@H]2C)c1` was tested, and the cytotoxicity call was “inactive”.
`O=C(C[C@H]1CC[C@@H]2[C@H](COC[C@@H](O)CN2CC2CCOCC2)O1)N1CCOCC1` was tested, and the cytotoxicity call was “inactive”.
`C[C@H](CO)N1C[C@H](C)[C@H](CN(C)C(=O)CN(C)C)Oc2ncc(C#CC(C)(C)O)cc2C1=O` was tested, and the cytotoxicity call was “inactive”.
In the case of `COc1ccc(CN(C)C[C@@H]2OCCCC[C@@H](C)Oc3ccc(NC(=O)Nc4cccc5ccccc45)cc3C(=O)N([C@H](C)CO)C[C@@H]2C)cc1`, the cytotoxicity call was “inactive”.
For `C[C@H]1CN([C@@H](C)CO)C(=O)c2cccc(NC(=O)Nc3ccc(C(F)(F)F)cc3)c2O[C@H]1CN(C)Cc1ccc(C(=O)Nc2ccccc2N)cc1`, the cytotoxicity call was “inactive”.
With `CCCSc1ccc2nc(NC(=O)OC)[nH]c2c1` the cytotoxicity call was “active”.
`Cc1noc(C)c1S(=O)(=O)Nc1ccc2c(c1)C(=O)N([C@@H](C)CO)C[C@@H](C)[C@H](CN(C)S(=O)(=O)c1ccc(Cl)cc1)O2` was tested, and the cytotoxicity call was “inactive”.
`C[C@@H]1CN([C@@H](C)CO)C(=O)Cc2cc(NC(=O)C3CC3)ccc2O[C@H]1CN(C)S(=O)(=O)c1cccs1` was tested, and the cytotoxicity call was “inactive”.
With `C[C@H]1CCCCO[C@@H](CN(C)C(=O)Nc2cccc3ccccc23)[C@@H](C)CN([C@@H](C)CO)C(=O)c2cc(NC(=O)Cc3ccccc3)ccc2O1` the cytotoxicity call was “active”.
`C=CCOC[C@H]1NCCc2c1nnn2CC` was tested, and the cytotoxicity call was “inactive”.
With `C[C@@H]1CCCCO[C@@H](CN(C)C(=O)Nc2ccc(F)cc2)[C@@H](C)CN([C@H](C)CO)C(=O)c2cc(NC(=O)NC3CCCCC3)ccc2O1` the cytotoxicity call was “inactive”.
For `C[C@H]1CCCCO[C@H](CN(C)S(=O)(=O)c2ccc(Cl)cc2)[C@@H](C)CN([C@@H](C)CO)C(=O)c2cc(NC(=O)c3ccccc3)ccc2O1`, the cytotoxicity call was “active”.
In the case of `COc1ccc(S(=O)(=O)Nc2ccc3c(c2)CC(=O)N([C@H](C)CO)C[C@H](C)[C@H](CN(C)Cc2ccc(Cl)c(Cl)c2)O3)cc1`, the cytotoxicity call was “active”.
With `C[C@H]1CN([C@@H](C)CO)C(=O)c2c(c3ccccc3n2C)-c2ccccc2CO[C@@H]1CN(C)C(=O)c1cc(Cl)cc(Cl)c1` the cytotoxicity call was “inactive”.
With `O=C(c1ccc(Cl)cc1)n1c2ccccc2c2ccccc21` the cytotoxicity call was “active”.
With `Nc1nc2nc[nH]c2c(=S)[nH]1` [listing 2 of 2 here] the cytotoxicity call was “inactive”.
With `COCCOC(=O)N1C(=O)[C@@]2(c3cc(C#CC4=CCCCC4)ccc31)[C@H](C(=O)N1CCCCCCC1)[C@H]1C(=O)O[C@H](c3ccccc3)[C@H](c3ccccc3)N1[C@@H]2c1ccc(OCCO)cc1` the cytotoxicity call was “inactive”.
In the case of `Nc1nc2nc[nH]c2c(=S)[nH]1` [listing 1 of 2 here], the cytotoxicity call was “active”.
For `COc1ccccc1S(=O)(=O)N(C)C[C@@H]1Oc2cc(C#CCC(C)C)ccc2S(=O)(=O)N([C@H](C)CO)C[C@H]1C`, the cytotoxicity call was “inactive”.
For `C[C@@H]1CN([C@H](C)CO)C(=O)c2cc(NC(=O)NC3CCCCC3)ccc2O[C@@H]1CN(C)S(C)(=O)=O`, the cytotoxicity call was “inactive”.
With `Cc1ccc(S(=O)(=O)Nc2ccc3c(c2)C(=O)N([C@@H](C)CO)C[C@@H](C)[C@H](CN(C)Cc2ccc4c(c2)OCO4)OCCCC[C@H](C)O3)cc1` the cytotoxicity call was “inactive”.
`Cc1noc(C)c1NC(=O)Nc1ccc2c(c1)CC(=O)N([C@H](C)CO)C[C@@H](C)[C@@H](CN(C)S(C)(=O)=O)O2` was tested, and the cytotoxicity call was “inactive”.
`C[C@@H]1CCCCO[C@@H](CN(C)S(=O)(=O)c2ccc(Cl)cc2)[C@@H](C)CN([C@H](C)CO)C(=O)c2cc(NS(=O)(=O)c3ccc(Cl)cc3)ccc2O1` was tested, and the cytotoxicity call was “inactive”.
`CC(=O)NCCCC[C@@H]1NC(=O)[C@@H]2C[C@H](C(=O)NCCCCN(C)C)[C@H](c3cccc(OCCO)c3)N2C1=O` was tested, and the cytotoxicity call was “inactive”.
For `COc1ccc(S(=O)(=O)N(C)C[C@@H]2Oc3ccc(NS(=O)(=O)c4c(C)noc4C)cc3C(=O)N([C@@H](C)CO)C[C@@H]2C)cc1`, the cytotoxicity call was “inactive”.
In the case of `C[C@H]1CN([C@@H](C)CO)C(=O)Cc2cc(NC(=O)Nc3ccc4c(c3)OCO4)ccc2O[C@H]1CN(C)Cc1ccc(Oc2ccccc2)cc1`, the cytotoxicity call was “inactive”.
For `C[C@@H]1CN([C@@H](C)CO)C(=O)c2cc(NC(=O)c3ccccc3)ccc2O[C@@H](C)CCCCO[C@@H]1CN(C)Cc1ccc2c(c1)OCO2`, the cytotoxicity call was “inactive”.
`C[C@@H]1CN([C@H](C)CO)C(=O)c2cc(NC(=O)Nc3ccc(C(F)(F)F)cc3)ccc2O[C@H]1CN(C)Cc1ccc(Oc2ccccc2)cc1` was tested, and the cytotoxicity call was “inactive”.
For `C[C@@H]1CN([C@@H](C)CO)C(=O)c2cc(NC(=O)Cc3cn(C)c4ccccc34)ccc2O[C@H]1CN(C)Cc1ccc(Oc2ccccc2)cc1`, the cytotoxicity call was “inactive”.
For `C[C@@H]1CN([C@@H](C)CO)C(=O)c2c(c3ccccc3n2C)-c2ccccc2CO[C@@H]1CN(C)Cc1ccc(Cl)c(Cl)c1`, the cytotoxicity call was “inactive”.
`C[C@@H]1CN([C@H](C)CO)C(=O)c2cccc(NC(=O)C3CCCCC3)c2O[C@H]1CN(C)Cc1ccc(Cl)c(Cl)c1` was tested, and the cytotoxicity call was “inactive”.
In the case of `C[C@@H]1CN([C@@H](C)CO)C(=O)c2c(c3ccccc3n2C)-c2ccccc2CO[C@H]1CN(C)Cc1ccc(Oc2ccccc2)cc1`, the cytotoxicity call was “inactive”.
In the case of `C[C@H](CO)N1C[C@H](C)[C@@H](CN(C)C(=O)NC2CCCCC2)OCCCC[C@H](C)Oc2ccc(NS(=O)(=O)c3ccccc3)cc2C1=O`, the cytotoxicity call was “inactive”.
In the case of `COc1ccc(NC(=O)Nc2ccc3c(c2)C(=O)N([C@H](C)CO)C[C@@H](C)[C@H](CN(C)C(=O)NC2CCCCC2)OCCCC[C@@H](C)O3)cc1`, the cytotoxicity call was “inactive”.
`C[C@@H]1CCCCO[C@@H](CN(C)Cc2ccc(C(F)(F)F)cc2)[C@H](C)CN([C@H](C)CO)C(=O)c2cc(NS(=O)(=O)c3ccc(F)cc3)ccc2O1` was tested, and the cytotoxicity call was “inactive”.
`COc1ccc([Si](C)(C)[C@H]2[C@H](CC(=O)N3Cc4ccccc4C[C@H]3CO)O[C@@]3(C(=O)N(Cc4cccc(N5C(=O)c6cccc7cccc5c67)c4)c4ccccc43)[C@@H]2C)cc1` was tested, and the cytotoxicity call was “active”.
For `Cc1ccc(S(=O)(=O)N(C)C[C@@H]2OCCCC[C@@H](C)Oc3ccc(NC(=O)NC4CCCCC4)cc3C(=O)N([C@H](C)CO)C[C@H]2C)cc1`, the cytotoxicity call was “active”.
In the case of `O=c1[nH]cnc2c1ncn2C1OC(CO)C(O)C1O` (stereo not drawn), the cytotoxicity call was “inactive”.
In the case of `C[C@H](CO)N1C[C@H](C)[C@H](CN(C)S(=O)(=O)c2ccc(Cl)cc2)OCc2ccccc2-c2c(n(C)c3ccccc23)C1=O`, the cytotoxicity call was “active”.
In the case of `C[C@@H]1CN([C@@H](C)CO)C(=O)c2cccc(NS(=O)(=O)c3ccc(Cl)cc3)c2O[C@H]1CN(C)Cc1ccc(Oc2ccccc2)cc1`, the cytotoxicity call was “inactive”.
In the case of `C[C@H](CO)N1C[C@H](C)[C@H](CN(C)C(=O)Nc2ccc(F)cc2)Oc2ccc(NC(=O)CCN3CCOCC3)cc2CC1=O`, the cytotoxicity call was “inactive”.
For `COc1ccc(NC(=O)Nc2ccc3c(c2)[C@@H]2C[C@@H](CC(=O)N4CCN(C)CC4)O[C@@H](CO)[C@@H]2O3)cc1`, the cytotoxicity call was “inactive”.
`COc1ccc(C#Cc2ccc3c(c2)O[C@H](CN(C)S(=O)(=O)c2ccccc2F)[C@@H](C)CN([C@@H](C)CO)S3(=O)=O)cc1` was tested, and the cytotoxicity call was “inactive”.
In the case of `C[C@@H]1CN([C@@H](C)CO)C(=O)Cc2cc(NC(=O)CCCCCC(=O)Nc3ccccc3N)ccc2O[C@@H]1CN(C)Cc1ccccc1`, the cytotoxicity call was “inactive”.
In the case of `COc1ccccc1S(=O)(=O)N(C)C[C@H]1Oc2cc(C#CCC(C)C)ccc2S(=O)(=O)N([C@@H](C)CO)C[C@H]1C`, the cytotoxicity call was “active”.
For `C[C@@H]1CCCCO[C@H](CN(C)Cc2ccc(Cl)c(Cl)c2)[C@@H](C)CN([C@H](C)CO)C(=O)c2cc(NC(=O)NC3CCCCC3)ccc2O1`, the cytotoxicity call was “inactive”.
In the case of `COc1ccc(CN(C)C[C@@H]2Oc3c(NC(=O)c4ccc(-c5nccs5)cc4)cccc3C(=O)N([C@@H](C)CO)C[C@H]2C)cc1`, the cytotoxicity call was “active”.
`CCOC(=O)OC[C@@H]1[C@@H]2NC(=O)N(C)[C@@]1(COC(=O)NCCCCCC(=O)NO)Oc1ccccc12` was tested, and the cytotoxicity call was “inactive”.
With `C[C@H](CO)N1C[C@H](C)[C@H](CN(C)Cc2ccc(C(=O)O)cc2)Oc2c(NC(=O)C3CC3)cccc2C1=O` the cytotoxicity call was “inactive”.
For `C[C@H]1CN([C@@H](C)CO)C(=O)Cc2cc(NC(=O)Nc3ccc(C(F)(F)F)cc3)ccc2O[C@@H]1CN(C)Cc1ccc(Cl)c(Cl)c1`, the cytotoxicity call was “inactive”.
`CCN1C[C@]23CN(C(=O)c4cnccn4)C[C@@H](C[C@H]2S1(=O)=O)O3` was tested, and the cytotoxicity call was “inactive”.
In the case of `O=C(CCc1cn(CC(=O)N2CCC3(CC2)C(=O)NCN3c2ccccc2)nn1)NO`, the cytotoxicity call was “active”.
For `C[C@@H]1CCCCO[C@@H](CN(C)Cc2ccc(Cl)c(Cl)c2)[C@@H](C)CN([C@H](C)CO)C(=O)c2cc(NC(=O)Nc3ccccc3)ccc2O1`, the cytotoxicity call was “inactive”.
For `N=C(N)c1ccc(OCCCCCOc2ccc(C(=N)N)cc2)cc1.O=S(=O)(O)CCO.O=S(=O)(O)CCO`, the cytotoxicity call was “active”.
In the case of `CN1CCN(C(=O)C[C@@H]2C=C[C@H](NC(=O)Cc3ccccn3)[C@@H](CO)O2)CC1`, the cytotoxicity call was “inactive”.
For `COCCNC(=O)C[C@@H]1C[C@H]2c3cc(NC(=O)COC)ccc3O[C@H]2[C@@H](CO)O1`, the cytotoxicity call was “inactive”.
